CHRM1 antagonist = human M1 muscarinic receptor antagonists, primary screen, CHO-K1 cells, Fluo-8 calcium fluorescence, 1536-well | CHO-K1 hM1, ACh EC80 antagonist | actives 1.3% (n = 360,000) | Muscarinic acetylcholine receptor M1 (Homo sapiens), P11229 | inhibition, % at 3 µM | AID 588852, 2011;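 active = percent inhibition above its own plate's cutoff, namely the mean of that plate's compound wells plus 3 SD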;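 also: peak over basal fluorescence ratio during 140 s after agonist addition; 0% = ACh EC80 plus DMSO and 100% = DMSO alone without agonist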
Target sequence (P11229 whole entry, looked up): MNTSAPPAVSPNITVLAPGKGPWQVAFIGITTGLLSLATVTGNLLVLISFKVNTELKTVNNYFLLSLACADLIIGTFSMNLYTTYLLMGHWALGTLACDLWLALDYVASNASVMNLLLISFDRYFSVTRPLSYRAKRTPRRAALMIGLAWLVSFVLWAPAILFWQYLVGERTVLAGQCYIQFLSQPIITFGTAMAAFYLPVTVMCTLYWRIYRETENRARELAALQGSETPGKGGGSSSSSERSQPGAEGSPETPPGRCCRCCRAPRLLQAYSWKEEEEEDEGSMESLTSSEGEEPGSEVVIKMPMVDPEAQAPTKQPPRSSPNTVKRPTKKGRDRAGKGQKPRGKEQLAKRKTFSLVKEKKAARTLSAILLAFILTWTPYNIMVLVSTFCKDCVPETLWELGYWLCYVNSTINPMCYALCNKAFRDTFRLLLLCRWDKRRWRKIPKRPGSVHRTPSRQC
M1 ag parental = counter-screen for M1 agonists: effect in parental CHO-K1 cells | actives 0.48% (n = 360,000) | activation, % at 3 µM | Fluo-8 calcium fluorescence; scaled to maximal ATP response, vehicle zero; in the data active = activation above about 15%;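 also: untransfected CHO-K1 host cells lacking M1 receptor as counterscreen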
CHO-K1 Ca PAM = nonselective calcium activators in parental CHO-K1 cells, primary screen, counter-screen for M1 PAM project, cell-based, Fluo-8 calcium fluorescence, full deck, 1536-well; ATP EC20; 0% at ATP EC20, 100% at ATP max; actives 0.02% (n = 360,000); AID 602247, 2012; activation, % at 3 µM;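 active = activation above the run cutoff, the mean activation of all test compounds plus 3 SD, cut at about 40% in these data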;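 also: peak over basal fluorescence ratio in a 140 s read after ATP addition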
CHO-K1 Ca antag = counter-screen for M1 antagonists: effect in parental CHO-K1 cells; ATP-induced calcium, Fluo-8 fluorescence; inhibition, % at 3 µM; actives 0.6% (n = 360,000); AID 602250;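 active = inhibition above a per-plate cutoff, the plate's mean sample inhibition plus 3 SD, cut at about 24% in these data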;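 also: 0% = DMSO plus EC80 ATP and 100% = DMSO alone without ATP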
CHRM1 PAM = human M1 muscarinic receptor positive allosteric modulators, primary screen, CHO-K1 cells, Fluo-8 calcium fluorescence, 1536-well; CHO-K1 hM1, ACh EC20; 0% = ACh EC20, 100% = maximal ACh; activation, % at 3 µM; actives 0.088% (n = 360,000); AID 588819, 2011; in the data active = activation above about 19%, passing the limit was not always enough
M1 ag = human M1 muscarinic receptor agonists, primary screen, Fluo-8 calcium fluorescence, CHO-K1 cells, HTS. Muscarinic acetylcholine receptor M1 (Homo sapiens), P11229. CHO-K1 hM1, agonist mode; 0% DMSO, 100% acetylcholine EC100. activation, % at 3 µM. actives 0.33% (n = 360,000). AID 588814, 2011;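 active = activation above the run's mean compound activation plus 3 SD, cut at about 16% in these data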;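 also: peak over basal fluorescence ratio within a 140 s kinetic read after compound addition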
An asterisk follows results filed as active; · = not tested or not shown. Sampled rows, rich in hits. Any-hit rate of the full collection: about 2.3%.

SMILES	CHRM1 antagonist	M1 ag parental	CHO-K1 Ca PAM	CHO-K1 Ca antag	CHRM1 PAM	M1 ag
COC(=O)c1cc(C(=O)OCC(=O)c2ccc[nH]2)cc([N+](=O)[O-])c1	5.7	0.3	-22.3	16.8	2.5	-5.1
Cc1cc(CN(C)C(=O)c2cc(COc3ccc4ncccc4c3)on2)on1	18.8	13.0	3.4	8.8	-9.2	3.2
Nc1ccccc1-n1cccc1	-23.1	0.4	6.1	-11.3	14.6	-0.7
O=C(COC(=O)C12CC3CC(CC(O)(C3)C1)C2)Nc1ccc(Cl)cc1F	1.9	1.5	9.1	-14.5	1.9	-2.6
CCN1CCN(c2cc(C)c3cc(NC(=O)Cc4ccc(OC)c(OC)c4)ccc3n2)CC1	-14.8	-0.7	1.0	28.4*	10.2	-7.2
c1ccc(-c2cnn3c(-c4ccccc4)c(-c4ccccc4)nc3n2)cc1	41.3*	31.3*	10.5	28.4*	-8.5	52.1*
Cc1ccc(S(=O)(=O)N(C)C[C@H]2OCc3cnnn3CCCC(=O)N([C@@H](C)CO)C[C@H]2C)cc1	3.5	0.4	8.8	-3.4	1.2	-4.8
CCOC(=O)C1CSC(CC(=O)Nc2ccc(OC(F)(F)F)cc2)C(=O)N1 (stereo not drawn)	9.0	0.1	-27.1	13.8	-3.9	-4.1
CNc1ccc2c3c(cccc13)C(=O)N(C)C2=O	72.7*	97.7*	-12.6	29.9*	-34.9	312.7*
CCOc1ccc(NC(=O)Nc2c(C)n(C)n(-c3ccccc3)c2=O)cc1	10.6	5.2	-4.5	9.0	-7.8	-2.7
C[N+](C)(C)CCN(Cc1ccc(Cl)cc1)c1ccccn1	25.7*	-0.2	5.7	-2.6	-8.4	18.6*
O=C(Nc1ccc(Cl)cc1)N(CCCN1CCOCC1)Cc1cccs1	4.8	1.5	-4.0	3.5	-12.0	-9.0
CCOC(=O)[C@]12CCC=C1N(Cc1ccccc1)C(=O)[C@H](CC(=O)NCCC(C)C)C2	·	-0.1	-4.4	-9.8	·	·
Cc1ccc(/C=C/c2onc(C)c2S(=O)(=O)N2CCC(C(=O)N3CCCCC3)CC2)cc1	-16.9	0.5	26.1	-10.7	11.7	-4.4
O=C(NC1CCN(Cc2ccccc2)CC1)C1CCN(c2nnc(-n3cccc3)s2)CC1	51.0*	-0.2	4.0	-0.9	-19.2	-13.9
CNc1nc(NCc2ccccc2)c2sccc2n1	8.3	6.0	-9.0	-4.9	-3.5	1.9
CCC(=O)N(Cc1cc(=O)[nH]c2ccccc12)c1cccc(C)c1	65.3*	0.9	11.7	-7.7	-21.0	-4.7
CNS(=O)(=O)c1ccc(NC(=O)C2c3ccccc3Oc3ccccc32)cc1	1.2	3.2	34.1	-7.6	9.0	6.7
CC(C)(C)OC(=O)C[C@@H]1C/C=C\C[C@@H](CC(=O)N(CCO)Cc2ccccc2)C(=O)N2CCC[C@@H]2COC1=O	-24.9	-0.1	11.7	-2.6	20.5	-3.3
O=C(Nc1cc2cccc([N+](=O)[O-])c2oc1=O)c1cccs1	-1.5	-0.2	-8.4	2.9	-1.0	-5.2
N=C1/C(=C\c2ccc(-c3cccc(C(=O)O)c3)o2)C(=O)N=C2SC=C(c3ccccc3)N12	13.1	3.9	-6.5	7.8	-5.5	0.1
CC(=O)Oc1cccc(N2C(=O)c3ccc(C(=O)O)cc3C2=O)c1	3.9	-0.3	12.7	-5.3	3.7	-0.7
COC(=O)c1ccc(N2CCOCC2)c(NC(=O)Nc2cccc(OC)c2)c1	-6.2	0.4	-7.7	14.2	4.9	-4.4
Cc1ccc(NC(=O)C2CCN(S(=O)(=O)c3cccc4nonc34)CC2)cc1	-4.6	8.0	-1.1	-12.2	-7.3	-2.2
NC(=O)c1ccc[n+]([C@H]2O[C@@H](COP(=O)([O-])OP(=O)(O)OC[C@H]3O[C@@H](n4cnc5c(N)ncnc54)[C@H](O)[C@@H]3O)[C@H](O)[C@@H]2O)c1	-9.4	26.6*	6.4	10.2	-3.8	27.4*
SMILES	CHRM1 antagonist	M1 ag parental	CHO-K1 Ca PAM	CHO-K1 Ca antag	CHRM1 PAM	M1 ag
Cc1cc(C)nc(-n2nc(C)cc2NC(=O)CN2CCC(C)CC2)n1	-13.4	0.2	5.5	0.0	20.4*	-7.5
OCCC1CN(Cc2nc(-c3ccccc3)cs2)CCN1C1CCCC1 (stereo not drawn)	45.0*	0.3	11.5	-6.4	-24.2	-7.4
CC(=O)Nc1ccc(S(=O)(=O)N2CCC3(CC2)CC(=O)c2ccccc2O3)cc1	31.6*	1.6	-17.4	8.8	-14.7	-2.7
OCC1(Cc2cccc(C(F)(F)F)c2)CCN(Cc2cc3ccccc3o2)CC1	-0.2	1.4	6.4	-10.1	-3.6	-5.5
C/C(=N\N1CCCCC1)c1ccccc1O	6.0	0.4	15.8	1.0	5.2	22.0*
O=C(NCCCN1CCOCC1)C(=O)N/N=C/c1c(Cl)cccc1Cl	1.6	0.2	21.5	-12.4	8.0	-10.4
CCN(CC(=O)Nc1ccc(NC(C)=O)cc1)C(=O)c1cc(-c2ccccc2Cl)nc2ccccc12	41.0*	8.5	-5.0	2.9	-16.0	-0.5
CCC1Nc2ncnc(N3CCc4ccccc4C3)c2N(Cc2ccc(Br)cc2)C1=O (stereo not drawn)	18.5	0.5	-3.8	19.5	-12.6	-7.3
Cc1cc(NC(=O)CCC(=O)N(CC(=O)NC2CCCC2)Cc2ccc(F)cc2)no1	-0.2	-0.1	-0.2	-1.1	0.0	-4.2
O=C(Nc1ccc(F)cc1)C(NC1CCCCC1)c1ccccc1 (stereo not drawn)	60.0*	-0.3	-15.2	5.4	-26.2	-7.6
Cc1ccc(/C=C/C(=O)Nc2ccc(S(=O)(=O)Nc3onc(C)c3C)cc2)cc1	11.7	0.1	1.0	-8.5	-5.9	-5.7
COc1ccc(-n2nc(C(=O)NCC(=O)N3CCN(Cc4ccc5c(c4)OCO5)CC3)c3ccccc3c2=O)cc1OC	40.7*	3.3	6.6	-13.6	-17.6	0.9
Nc1cccc2c1C(=O)N(C(=O)c1cccc(S(=O)(=O)N3CCCCCC3)c1)C2=O	-22.4	0.0	-5.5	28.5*	5.0	-0.5
O=C(Oc1ccccc1)c1cc(O)c(O)c(O)c1	-1.2	1.0	2.9	-0.9	-1.8	-1.8
COc1cc(CN2C[C@@H](CO)O[C@@H](n3cnc4c(NC5CCC5)ncnc43)C2)cc(OC)c1OC	-7.9	0.1	32.0	-9.4	5.1	3.4
O=C(/C=C/c1cccs1)Nc1cccc(NC(=O)/C=C/c2cccs2)n1	46.7*	5.7	5.9	13.7	-21.9	-3.4
CC(C)NC(=O)C(C)Oc1ccc(S(=O)(=O)NCc2ccc3c(c2)OCO3)cc1 (stereo not drawn)	-3.5	1.7	8.7	-0.6	5.3	-2.4
COc1ccc(/C=C(\C#N)C(=O)NCc2cccnc2)cc1OC	-4.5	0.1	12.3	6.9	7.0	-6.7

From PubChem
